# Screening results: PubChem BioAssay, National Center for Advancing Translational Sciences (NCATS)
# IL-1B inflam inh = blocks inflammasome-driven IL-1 beta release; THP-1 LPS/ATP IL-1B secretion, AlphaLISA, 16 h; active compounds read low; activity change, % at 57.5 µM; 360,000 compounds, 4.7% hits; AID 743279; in the data active = activity change below about -50%; inconclusive = mostly about -30% to -49%
#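 Secreted IL-1B measured by AlphaLISA bead assay after 16 h compound exposure of THP-1 cells; compounds (final up to 57.5 uM) added 1 h before LPS (250 ng/mL) and ATP (1.25 mM) stimulation; lower signal means less secretion.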
# HT1080-NT tox = kills 2HG-producing HT-1080-NT fibrosarcoma cells; HT-1080-NT fibrosarcoma viability, CellTiter-Glo ATP luminescence, 48 h; Potency, µM (highest dose often 46.1 µM), inactives show at the highest dose activity, negative = less viability, hits mostly cytotoxic; 360,000 compounds, 1.6% hits; AID 686970;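 note: NT is the 2HG producing partner of a matched IDH1 knockdown line; potency is the fitted concentration of half-maximal effect; 0% = DMSO-treated cells and -100% = media-only wells without cells; nearly all actives have a fitted effect of over 55% in size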
#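 Viability of the 2HG-overproducing fibrosarcoma line after 48 hours of compound exposure at 37 degrees C was determined by luminescence with CellTiter-Glo, and concentration-effect curves were then fitted and categorized.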
# DT40 TDP1 no CPT = qHTS for Inhibitors of human tyrosyl-DNA phosphodiesterase 1 (TDP1): qHTS in cells in absence of CPT. DT40 Tdp1-/- hTDP1 cells, no CPT, ATP luminescence, 48 h. 420,000 compounds, 15% hits. Potency, µM (top dose mostly 46.2 µM), for inactives: top-dose activity change, negative = growth inhibition, hits mostly inhibitors; note: potency is the fitted concentration of half-maximal effect; nearly all actives have a fitted effect of over 55% in size
#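 Luminescent ATP content (CellTiter-Glo) served as the growth readout. Knockout chicken DT40 cells expressing human TDP1 were exposed to compounds without camptothecin for a minimum 48 hr at 37 °C.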
# uPA generation = cell surface uPA generation inhibition | 330,000 compounds, 0.31% hits | cell surface uPA generation assay, qHTS | AID 540303 | Potency, µM (series often up to 38.3 µM), inactives show at the top dose activity change, negative = inhibition, hits mostly inhibitors; active = well fitted inhibition curve with a large enough effect; inconclusive = small, poorly fitted or top-dose-only effect; inactive = no such curve, though single readings can be large or run the other way; tested in mouse RAW 264.7 cells; note: potency is the fitted concentration of half-maximal effect; nearly all actives have a fitted effect of over 55% in size
# TDP1 cell CPT = DT40-hTDP1 cell growth loss with CPT; AID 686979; chicken DT40 Tdp1-/-;hTDP1 cells + 20 nM CPT, ATP luminescence, 48 h; 420,000 compounds, 12% hits; Potency, µM (series often up to 46.2 µM), without a hit: at the highest dose activity change, negative = growth inhibition, hits mostly inhibitors; note: potency is the fitted concentration of half-maximal effect; nearly all actives have a fitted effect of over 55% in size
#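 Cell growth measured by CellTiter-Glo luminescence after a minimum 48 h, 37 C compound exposure with 20 nM CPT in Tdp1-knockout DT40 cells stably expressing hTDP1, seeded 400/well; qHTS titration format.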
# HT1080 IDH1KD tx = HT-1080 IDH1 knockdown cell toxicity (counter line) | HT-1080 IDH1 knockdown viability, ATP luminescence, 48 h | AID 686971 | Potency, µM (highest dose often 46.1 µM), for the others: at the top dose activity, negative = toxicity, hits mostly cytotoxic | 360,000 compounds, 2% hits;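 note: potency is the fitted concentration of half-maximal effect; 0% = DMSO wells and -100% = cell-free medium wells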
#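 CellTiter-Glo luminescence after 48 h compound exposure at 37 degrees C of IDH1-knockdown HT-1080 cells in 5% FBS RPMI. %Activity scaled between DMSO wells and cell-free media wells, with curves fitted and assigned curve classes.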
# An asterisk follows results filed as active; ? = inconclusive; . = no result given; [ ] = remark or other dose. Compounds with a hit are over-represented: about 19% of the library has one in this group of screens. Unless noted, calls come from the whole dose curve; as a rule, active = well fitted curve in the direction sought with a large enough effect; inconclusive = small, poorly fitted or top-dose-only effect, or another doubt; inactive = no such curve, though single readings can be large; an effect the other way counts as inactive or inconclusive. Unless noted, % is set by controls: 0 for no effect and ±100 for the full control effect.
SMILES,IL-1B inflam inh,HT1080-NT tox,DT40 TDP1 no CPT,uPA generation,TDP1 cell CPT,HT1080 IDH1KD tx
COc1ccc(N2C(=O)Cc3ccccc3C2=O)cc1,-13.2,23.3%,13µM*,9.8%,?,16.8%
Cc1ccc(C)c(N2CCN(C(=O)c3ccc4nsnc4c3)CC2)c1,?,8.2µM*,13µM*,-16.7%,11.6µM*,9.2µM*
Clc1ccc(OCCCNCc2ccccc2)c2ccccc12,?,?,?,-1.0%,?,?
C=CCC[C@H](Cc1ccc(F)cc1)C(=O)O[C@H](CNC(=O)[C@@H](CC=C)CC(=O)N(CCO)Cc1ccccc1)c1ccccc1,-58.1*,?,23.1µM*,?,?,?
CCc1ccc(S(=O)(=O)N(C(=O)c2ccncc2)c2ccc3oc(C)c(C(=O)OC)c3c2)cc1,.,.,2.59µM*,.,2.91µM*,.
Cc1cc(=O)oc2cc(O[C@@H]3O[C@H](CO)[C@@H](O)[C@H](O)[C@H]3O)ccc12,-10.4,8.5%,-16.2%,6.4%,1.1%,10.3%
Cc1ccc(S(=O)(=O)Nc2cc(Cl)c3oc4c(c3c2)CCCC4)cc1,.,.,13µM*,.,?,.
Cn1c(=O)c2c(nc(Oc3ccccc3)n2Cc2c(Cl)cccc2Cl)n(C)c1=O,.,.,1.6%,.,7.8%,.
CCOc1ccc2nc(NC(=O)NC3CCCCC3)sc2c1,-2.2,7.7%,20.6µM*,2.1%,?,16.8%
COc1ccc(-c2ccc3c(c2)c(Sc2ccccc2)c(-c2ccccc2)n3C)cc1,21.7,20.1%,-28.6%,.,?,17.8%
CCOC(=O)c1ccc(NC(=O)Cc2ccc(-n3c(CC)nc4cccnc43)cc2)cc1,.,.,25.9µM*,.,18.4µM*,.
C[n+]1ccn(CC(=O)c2cccs2)c1,-3.0,?,-10.4%,1.4%,13.6%,9.9%
Fc1ccccc1C(c1nnnn1C1CCCC1)N1CCN(Cc2ccccc2)CC1 (configuration not stated),?,0.6%,11.6µM*,7.6%,20.6µM*,7.6%
N#Cc1cc(C(=O)c2cc(Br)ccc2O)cn(C2CCCCC2)c1=O,-80.5*,2.2%,20µM*,.,12.6µM*,-22.8%
CC1NC(C(=O)O)Cc2c1[nH]c1ccccc21 (configuration not stated),.,.,-17.4%,.,-6.4%,.
CC(=O)c1ccc(NC(=O)CSc2nc(-c3cccc(F)c3)nc3c2c(=O)n(C)c(=O)n3C)cc1,.,.,-12.9%,.,15.7%,.
Cn1c(=O)c([N+](=O)[O-])c(NCc2ccc3c(c2)OCO3)c2ccccc21,38.6,-0.4%,-23.5%,-5.8%,3.0%,4.3%
COc1ccc(C2c3c4c(n(C)c3CCN2C)CCN(C)C4c2ccc(OC)cc2)cc1 (configuration not stated),-54.7*,?,?,.,?,?
CCn1c(=O)c2c(nc3n2CCN3c2ccc(OC)cc2)n(C)c1=O,.,.,-10.0%,.,?,.
COc1ccc(CNC(=O)C(=O)NCCC2CCCCN2S(=O)(=O)c2cccs2)cc1 (configuration not stated),-21.4,5.9%,?,-3.9%,?,-6.8%
